PubChem BioAssay (NCATS)
Several values for one entry are separate records, joined by “and”; a condition that tells them apart may be missing. Equal values may be shown once. Inconclusive results are not listed. A call without a number means that no potency is given here. Unmarked numbers belong to inactive results. Activity calls are given as the source filed them. Calls follow the shape of the dose curve; as a rule, active = well fitted curve in the direction sought with a large enough effect; inconclusive = small, poorly fitted or top-dose-only effect, or another doubt; inactive = no such curve, though single readings can be large; an effect the other way counts as inactive or inconclusive.

How the values were obtained:
HaCat [1] = assay: Cytotoxic Profiling of Annotated Libraries Using Quantitative High-Throughput Screening (AID 1296008); details: Five cell lines viability, CellTiter-Glo ATP luminescence, 48-72 h; max response: active compounds read low; also: nearly all actives have a fitted effect of over 60% in size
Outline: (§1)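 Cells exposed to compounds for 48 or 72 hr at 37 degrees Celsius. Viability read as ATP-coupled luminescence with CellTiter-Glo after 10 min at room temperature.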

KB-3-1 = assay: as above; details: Five cell lines viability, CellTiter-Glo ATP luminescence, 48-72 h; max response: active compounds read low
Outline: as §1

CASKI = assay: Primary qHTS to identify gynecologic anti-cancer compounds using libraries of approved drugs and bioactive compounds (AID 1345084); details: Gynecologic cancer cell panel viability, ATPlite luminescence, 48 h; series mostly up to 57.5 µM; also: nearly all actives have a fitted effect of over 55% in size
Outline: (§2)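 Five-point cytotoxicity, 48 h drug exposure at 37 C, 5% CO2, on cells seeded 16 h beforehand. ATP content read by ATPlite luminescence.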

Es-2 = assay: as above; details: Gynecologic cancer cell panel viability, ATPlite luminescence, 48 h; series mostly up to 57.5 µM
Outline: as §2

HeLa = assay: as above; details: Gynecologic cancer cell panel viability, ATPlite luminescence, 48 h; series mostly up to 57.5 µM
Outline: as §2

OV90 = assay: as above; details: Gynecologic cancer cell panel viability, ATPlite luminescence, 48 h; series mostly up to 57.5 µM
Outline: as §2

NIH3T3 [2] = assay: Cytotoxic Profiling of Annotated Libraries Using Quantitative High-Throughput Screening (AID 1296008); details: Five cell lines viability, CellTiter-Glo ATP luminescence, 48-72 h; max response: active compounds read low; also: nearly all actives have a fitted effect of over 60% in size
Outline: as §1

HACAT [3] = assay: qHTS assay to identify novel small-molecules to repurpose for Merkel cell carcinoma treatment (AID 1296009); details: MCC and control cell lines, CellTiter-Glo viability, 72 h; series mostly up to 44.8 µM; also: nearly all actives have a fitted effect of over 60% in size
Outline: (§3)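 Cells were treated for 72 hr at 37 degree celsius with compounds in 8- or 11-point dose response. Viability was read by CellTiter-Glo luminescence, normalized to no-cell (cytotoxicity) and DMSO controls.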

NIH3T3 [4] = assay: as above; details: MCC and control cell lines, CellTiter-Glo viability, 72 h; at 44.8 µM (top of the series) unless noted
Outline: as §3

C33A = assay: Primary qHTS to identify gynecologic anti-cancer compounds using libraries of approved drugs and bioactive compounds (AID 1345084); details: Gynecologic cancer cell panel viability, ATPlite luminescence, 48 h; series mostly up to 57.5 µM; also: nearly all actives have a fitted effect of over 55% in size
Outline: as §2

CAOV3 = assay: as above; details: Gynecologic cancer cell panel viability, ATPlite luminescence, 48 h; series mostly up to 57.5 µM
Outline: as §2

Hek293T [5] = assay: as above; details: Gynecologic cancer cell panel viability, ATPlite luminescence, 48 h, control line for the selectivity index; series mostly up to 57.5 µM
Outline: as §2

JEG-3 = assay: as above; details: Gynecologic cancer cell panel viability, ATPlite luminescence, 48 h; series mostly up to 57.5 µM
Outline: as §2

HEK293T [6] = assay: qHTS assay to identify novel small-molecules to repurpose for Merkel cell carcinoma treatment (AID 1296009); details: MCC and control cell lines, CellTiter-Glo viability, 72 h; at 44.8 µM (top of the series) unless noted; also: nearly all actives have a fitted effect of over 60% in size
Outline: as §3
Potency is read from the fitted curve at half-maximal effect.

CC[C@]1(O)CC2CN(CCc3c([nH]c4ccccc34)[C@@](C(=O)OC)(c3cc4c(cc3OC)N(C)[C@H]3[C@@](O)(C(=O)OC)[C@H](OC(C)=O)[C@]5(CC)C=CCN6CC[C@]43[C@@H]65)C2)C1 (stereo partly specified)
max response (HaCat [1]): 4.47%
Potency (KB-3-1): 0.0366 µM (active)
Potency (CASKI): 1.12 µM (active)
Potency (Es-2): 0.794 µM (active)
Potency (HeLa): 0.708 µM (active)
Potency (OV90): 3.16 µM (active)

CC(O)/C=C/C1(O)C2(C)COC1(C)CC(O)C2 (stereo unspecified)
max response (HaCat [1]): -4.33%
max response (KB-3-1): -4.44%
Potency (Es-2): inactive

CCCCCCOc1cc2c(cc1N(C)c1ncc(C(=O)O)cn1)C(C)(C)CCC2(C)C
outcome (HaCat [1]): inactive
outcome (NIH3T3 [2]): inactive
Potency (HACAT [3]): inactive
outcome (NIH3T3 [4]): inactive
Potency (C33A): inactive
Potency (CAOV3): inactive
Potency (CASKI): inactive
Potency (Es-2): inactive
Potency (HeLa): inactive
Potency (Hek293T [5]): inactive
Potency (JEG-3): inactive
Potency (OV90): inactive

CN1CCN(c2ccc(C(=O)Nc3n[nH]c4ccc(Cc5cc(F)cc(F)c5)cc34)c(NC3CCOCC3)c2)CC1
Potency (HaCat [1]): 18.4 µM (active) and 14.8 µM (active)
Potency (NIH3T3 [2]): 10.5 µM (active)
Potency (C33A): inactive
Potency (Es-2): inactive
Potency (Hek293T [5]): inactive
Potency (JEG-3): inactive

CC(C)(C)Nc1nc2cc(Cl)c(Cl)cc2nc1S(C)(=O)=O
Potency (HaCat [1]): 5.8 µM (active)
Potency (KB-3-1): 13 µM (active)
Potency (CASKI): 35.5 µM (active)
Potency (Hek293T [5]): 28.2 µM (active)
Potency (JEG-3): 15.8 µM (active)

CNC(=O)c1ccccc1Nc1nc(Nc2ccc3c(c2OC)CCCC(N2CCN(CCO)CC2)C3)ncc1Cl (stereo unspecified)
Potency (KB-3-1): 10.3 µM (active)
Potency (NIH3T3 [2]): 9.2 µM (active)
Potency (HACAT [3]): 5.8 µM (active)
Potency (CAOV3): 10 µM (active)
Potency (CASKI): 17.8 µM (active)
Potency (JEG-3): inactive

CCNCc1nc2c(N)nc3ccccc3c2n1CC(C)(C)O
outcome (HaCat [1]): inactive
outcome (NIH3T3 [2]): inactive
Potency (HACAT [3]): inactive
outcome (NIH3T3 [4]): inactive
Potency (C33A): inactive
Potency (CAOV3): inactive
Potency (CASKI): inactive
Potency (Es-2): inactive
Potency (HeLa): inactive
Potency (Hek293T [5]): inactive
Potency (JEG-3): inactive
Potency (OV90): inactive

COc1ccc(-n2[nH]c(=O)c3[nH]c4cc(Cl)ccc4c(=O)c3c2=O)c(C)c1
outcome (HaCat [1]): inactive
max response (NIH3T3 [2]): 4.85%
Potency (HACAT [3]): inactive
outcome (HEK293T [6]): inactive
Potency (C33A): inactive
Potency (CAOV3): inactive
Potency (CASKI): inactive
Potency (Es-2): inactive
Potency (HeLa): inactive
Potency (Hek293T [5]): inactive
Potency (JEG-3): inactive
Potency (OV90): inactive

C=C1CCC2C(C)(COC(C)=O)CCCC2(C)C1CCC(C)CC(=O)O (stereo unspecified)
max response (KB-3-1): 8.96%
outcome (NIH3T3 [2]): inactive
outcome (HEK293T [6]): inactive
outcome (NIH3T3 [4]): inactive
Potency (C33A): inactive
Potency (CAOV3): inactive
Potency (CASKI): inactive
Potency (Es-2): inactive
Potency (HeLa): inactive
Potency (Hek293T [5]): inactive
Potency (JEG-3): inactive
Potency (OV90): inactive

C[C@@H]1C[C@@H]2O[C@H]2/C=C\C=C\C(=O)Cc2c(Cl)c(O)cc(O)c2C(=O)O1
Potency (HaCat [1]): 3.6 µM (active)
Potency (KB-3-1): 2.27 µM (active)
Potency (HeLa): inactive
Potency (JEG-3): inactive

CC1CCC2(OC1)OC1CC3C4CCC5C[C@@H](O[C@@H]6O[C@H](CO[C@@H]7OC[C@@H](O)[C@H](O)[C@H]7O)[C@H](O)[C@H](O)[C@H]6O)CC[C@]5(C)C4CC[C@]3(C)C1C2C (stereo partly specified)
max response (KB-3-1): 9.78%
outcome (NIH3T3 [2]): inactive
outcome (HEK293T [6]): inactive [at 17.4 µM]
outcome (NIH3T3 [4]): inactive [at 17.4 µM]
Potency (C33A): inactive
Potency (CAOV3): inactive
Potency (CASKI): inactive
Potency (Es-2): inactive
Potency (HeLa): inactive
Potency (Hek293T [5]): inactive
Potency (JEG-3): inactive
Potency (OV90): inactive

COc1cccc(-c2cc(NCc3ccc4c(c3)OCO4)nc(N)n2)c1
max response (HaCat [1]): -46.3%
Potency (KB-3-1): 0.231 µM (active)
Potency (Es-2): 1.41 µM (active)
Potency (HeLa): 1 µM (active)
Potency (JEG-3): 1.41 µM (active)

C=C1C(=O)OC2C1CCC(=C)C1CC(OC(C)=O)C(=C)C12 (stereo unspecified)
max response (HaCat [1]): -12%
max response (KB-3-1): 1.53%
Potency (HeLa): inactive

CCN(Cc1cccnc1)C(=O)CN(c1ccc(OC)nc1)S(=O)(=O)c1ccccc1C
outcome (HaCat [1]): inactive
outcome (NIH3T3 [2]): inactive
Potency (HACAT [3]): inactive
outcome (HEK293T [6]): inactive
outcome (NIH3T3 [4]): inactive
Potency (C33A): inactive
Potency (CAOV3): inactive
Potency (CASKI): inactive
Potency (Es-2): inactive
Potency (HeLa): inactive
Potency (Hek293T [5]): inactive
Potency (JEG-3): inactive
Potency (OV90): inactive
